# Data published in article PMC4336329 (PLoS ONE, 2015).
# In all, about 310,000 compounds went through this assay and about 14,000 (4.5%) showed an effect of 50% or more. The effect is printed as a negative number. This is one part of a sample in which strong results are shown more often than they occur.
# Target: human ether-à-go-go-related gene (hERG) potassium channel (human, UniProt Q12809)
# Assay: primary screen, population patch clamp on CHO cells stably expressing hERG; higher = less effect of the substance
# 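Also: peak tail current of the secondary pulse compared with the same well before compound.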
# Chain of human ether-à-go-go-related gene (hERG) potassium channel (Q12809 whole entry, looked up): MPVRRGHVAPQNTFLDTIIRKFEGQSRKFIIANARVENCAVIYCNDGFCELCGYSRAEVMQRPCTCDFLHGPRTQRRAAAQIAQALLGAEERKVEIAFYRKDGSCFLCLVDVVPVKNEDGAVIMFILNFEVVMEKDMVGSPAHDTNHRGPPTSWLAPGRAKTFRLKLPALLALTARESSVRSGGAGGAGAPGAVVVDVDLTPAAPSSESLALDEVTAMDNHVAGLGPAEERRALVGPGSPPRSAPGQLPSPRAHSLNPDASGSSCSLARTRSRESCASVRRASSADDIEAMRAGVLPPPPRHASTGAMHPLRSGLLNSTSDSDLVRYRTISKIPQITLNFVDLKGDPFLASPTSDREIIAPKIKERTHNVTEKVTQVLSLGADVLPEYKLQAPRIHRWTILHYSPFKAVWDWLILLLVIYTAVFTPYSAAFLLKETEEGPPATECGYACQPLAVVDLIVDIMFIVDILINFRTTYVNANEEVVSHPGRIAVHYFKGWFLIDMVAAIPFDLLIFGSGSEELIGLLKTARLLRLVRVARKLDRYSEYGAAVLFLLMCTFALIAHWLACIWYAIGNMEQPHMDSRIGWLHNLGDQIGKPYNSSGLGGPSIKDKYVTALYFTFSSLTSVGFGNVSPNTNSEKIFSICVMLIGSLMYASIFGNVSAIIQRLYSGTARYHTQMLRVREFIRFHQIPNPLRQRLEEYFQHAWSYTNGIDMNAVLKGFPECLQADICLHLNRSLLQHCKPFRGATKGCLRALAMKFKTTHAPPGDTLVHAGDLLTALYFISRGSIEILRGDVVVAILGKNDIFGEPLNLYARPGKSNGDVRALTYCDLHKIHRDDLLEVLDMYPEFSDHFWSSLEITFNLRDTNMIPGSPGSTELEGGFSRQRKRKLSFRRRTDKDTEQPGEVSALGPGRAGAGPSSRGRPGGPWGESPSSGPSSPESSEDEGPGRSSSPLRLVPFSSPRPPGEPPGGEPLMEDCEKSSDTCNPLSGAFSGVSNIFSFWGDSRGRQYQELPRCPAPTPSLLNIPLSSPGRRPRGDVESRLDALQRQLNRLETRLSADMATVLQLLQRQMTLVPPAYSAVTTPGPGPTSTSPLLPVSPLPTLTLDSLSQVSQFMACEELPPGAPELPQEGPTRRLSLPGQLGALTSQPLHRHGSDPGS
row,SMILES,"hERG current change (%, negative = inhibition) at 10uM [%]"
1,CCC1CCCCN1C(=O)c1cc(COc2ccc3ncccc3c2)on1 (stereo not drawn),0.129
2,CC(=O)Nc1ccc(Nc2nc(-c3c(C)nc4ccccn34)cs2)cc1,18.4
3,CC1=CC(=O)OC1Cc1ccncc1 (stereo not drawn),11.3
4,Nc1ccccc1-c1nnc(SCc2ccccc2Cl)[nH]c1=O,-0.313
5,COc1ccc([C@H]2CC(=O)C=C(c3cccc(C(F)(F)F)c3)C2)cc1,-14.4
6,Cl.O=C(CCCN1CCC(c2ccccc2)C1)c1ccc2c(c1)OCCO2 (stereo not drawn),-70.3
7,CCOC(=O)C1CCCCN1Cc1cc(OC)ccc1OC (stereo not drawn),5.17
8,CCn1cc(C(=O)NC(=S)Nc2ccccc2Br)cn1,3.21
9,O=c1c2cc(F)ccc2[nH]c(=S)n1CCCN1CCOCC1,-3.61
10,CCN(CC(=O)Nc1ccc(Cl)c(C(F)(F)F)c1)CC(=O)NC1CCS(=O)(=O)C1 (stereo not drawn),-13.2
11,NNC(=O)CNC(c1ccccc1)c1cc(Br)ccc1NC(=O)CCN1CCOCC1 (stereo not drawn),3.67
12,O=C(Nc1ccc(Cl)cc1)Nc1cc(S(=O)(=O)N2CCOCC2)ccc1N1CCCC1,-54.5
13,Cl.NC(=NCCc1ccccc1)c1cccc([N+](=O)[O-])c1,-57.7
14,CCOC(=O)C1CCCN(C(=O)c2ccc(Cn3c(=S)[nH]c4cc(C(=O)OC)ccc4c3=O)cc2)C1 (stereo not drawn),10.6
15,COc1ccc(NC(=O)CNc2cc(S(=O)(=O)N3CCOCC3)ccc2NCC2CCCO2)cc1 (stereo not drawn),-18.3
16,COCCN1CCN(c2c(C)c(C)nc3cc(-c4cccc(OC)c4)nn23)CC1,-15.6
17,COc1ccc(C(=O)COC(=O)Cc2c[nH]c3ccccc23)c(OC)c1,4.87
18,CCOC(=O)c1cc(-c2ccc3c(c2)OCCO3)n[nH]1,20.3
19,O=c1c2cc(N3CCOCC3)ccc2[nH]c(=S)n1Cc1ccco1,-25.1
20,O=C(COc1ccccc1Cl)N1CCCC1,5.64
21,CC(=O)N1c2c(cc(Br)cc2S(=O)(=O)NCC2COc3ccccc3O2)CC1C (stereo not drawn),-44.5
22,O=C(CCc1nnc2ccc(NCc3ccco3)nn12)Nc1ccc(F)cc1,-9.82
23,CCOc1ncccc1C(=O)N1CCN(C(c2ccccc2)c2ccccc2)CC1,5.75
24,COCCCNC(=O)CSc1nc2ccccc2c(=O)n1CCCN1CCCCC1,2.04
25,Cc1cc(N2CCN(C)CC2)nc2ccc(NC(=S)NC3CC3)cc12,3.2
26,CC(C)c1ccc(/C=C2\SC(=O)N(CC(=O)NC3C=CS(=O)(=O)C3)C2=O)cc1 (stereo not drawn),5.89
27,O=C(Cc1ccc(Cl)cc1)N1CCN(c2ccccc2)CC1,-12.2

row,SMILES,"hERG current change (%, negative = inhibition) at 10uM [%]"
1,CCCCN(CC)CCNC(=O)Cn1cc2c(n1)-c1c(oc(C(=O)N3CCCC3)c1C)CC2,-27.9
2,O=C1C(C=NCCCn2ccnc2)=C(O)c2ccccc21,-8.86
3,Cc1cc(O)c2c(CN3CCN(Cc4ccccc4)CC3)cc(=O)oc2c1,-13.1
4,Cc1cccc2sc(N(CCCN(C)C)C(=O)c3ccc(C(=O)c4ccccc4)cc3)nc12,-53.2
5,CN(c1ccc(OCC(=O)O)cc1)S(=O)(=O)c1ccc2ccccc2c1,16.1
6,O=C(Nc1cc(Cl)ccc1Oc1ccccc1)c1ccccc1F,-4.45
7,CN(C)S(=O)(=O)c1ccc(C(=O)NCC2(N3CCOCC3)CCCCC2)cc1,-9.69
8,Fc1cccc(-c2oncc2-c2nnnn2-c2ccc(Cl)cc2)c1,-13.9
9,CN(C)CCN(C(=O)c1ccco1)c1nc2cc3c(cc2s1)OCCO3.Cl,-32.8
10,C=CCn1c(=O)c(C(=O)NC(C)c2ccccc2)c(O)c2ccccc21 (stereo not drawn),18.3
11,O=C(O)CCCNC(=O)/C(=C\c1ccccc1F)NC(=O)c1ccccc1,13.4
12,COc1ccc(S(=O)(=O)Nc2ccc(-n3cnnn3)cc2)cc1[N+](=O)[O-],0.00208
13,CC1(OC(=O)CCc2ccccc2)C(=O)C=C2C=C(c3ccc(C#N)cc3)N(Cc3ccccc3)C=C2C1=O (stereo not drawn),-51.9
14,CCCCCn1cc(C(=O)C(=O)N2CCOCC2)c2ccccc21,-26.3
15,C1=C(c2ccccc2)Nc2ncnn2C1c1ccccc1 (stereo not drawn),-5.26
16,O=C(OCC(=O)N1CCN(C(=O)c2ccco2)CC1)c1ccccc1OCc1ccc(Cl)cc1,-35.3
17,COc1cc(Br)c(CN2CCCN(C)CC2)cc1OC,-0.597
18,O=c1cc(CSc2nnc(-c3cccs3)n2Cc2ccccc2)nc2sc3ccccc3n12,-53.5
19,CC1=CCC2C(=O)N(c3ccc(OC(=O)c4ccco4)cc3)C(=O)C2C1 (stereo not drawn),12
20,CCOc1ccc(C(CC(=O)O)NS(=O)(=O)c2ccc(C)cc2)cc1OC (stereo not drawn),10.3
21,Cn1c(SC2CCCCC2=O)nnc1-c1ccccc1F (stereo not drawn),9.45
22,CCOc1ccc(Nc2ccc([N+](=O)[O-])c3nonc23)cc1,-53.9
23,CCCCOc1ccc(C(=O)NCC(=O)N2CCN(C(=O)c3ccco3)CC2)cc1,-57.4
24,CC(=O)N1CCC(C(=O)N2CCN(S(=O)(=O)c3ccc(F)cc3)CC2)CC1,-1.33
25,CN(C)NC1CC(=O)N(c2ccccc2)C1=O (stereo not drawn),15.9
26,CCOc1ccc(S(=O)(=O)N2CCN(CC(O)COc3cccc([N+](=O)[O-])c3)CC2)cc1 (stereo not drawn),-65.5
27,CCOC(=O)N1CCN(C(=O)c2c[nH]c3ccc(S(=O)(=O)N(C)c4ccccc4C)cc3c2=O)CC1,-1.1
